Records with an inconclusive call do not appear. Activity calls are given as the source filed them. Calls come from the whole dose curve; as a rule, active = well fitted cell-killing curve with a large enough effect in the repeat runs; inconclusive = weak or mixed curves, or effect the other way; inactive = flat fitted curve, though single readings scatter.
experiment: qHTS assay to identify small molecule antagonists of the estrogen receptor alpha (ER-alpha) signaling pathway using the BG1 cell line in the presence of 0.1 nM 17-beta-estradiol - cell viability counter screen (AID 1259241); settings: VM7Luc4E2 (BG1) viability, CellTiter-Fluor protease, 22 h, 0.1 nM estradiol agonist added; series mostly up to 92.4 µM; activity change, negative = cytotoxicity: at the top concentration; note: nearly all actives have a fitted effect of over 40% in size
Text: National Center for Advancing Translational Sciences [NCATS]
NIH Chemical Genomics Center [NCGC]
U.S. Environmental Protection Agency [EPA]
National Institutes of Environmental Health Sciences [NIEHS]
National Toxicology Program [NTP]
U.S. Food and Drug Administration [FDA]
Estrogen receptor (ER), a member of the nuclear hormone receptor plays an important role in development, metabolic homeostasis and reproduction. Two subtypes of ER, ER-alpha and ER-beta, have similar expression patterns with some uniqueness in both types. Endocrine disrupting chemicals (EDCs) and their interactions with steroid hormone receptors like ER causes disruption of normal endocrine function. Therefore, it is important to understand the effect of environmental chemicals in ER signaling pathway. For identifying ER antagonists, VM7Luc4E2 cell line was used to screen against Tox21 compound libraries.
VM7Luc4E2 cell line (provided by Denison MS, University of California) endogenously express full-length ER-alpha and is stably transfected with a plasmid containing four estrogen responsive elements (ERE) upstream of a luciferase reporter gene. The current screening for identification of ER-alpha inhibitors against Tox21 compound libraries used lower concentration (0.1 nM) of 17beta-Estradiol as a stimulator. The cytotoxicity of the Tox21 compound libraries against VM7Luc4E2 cell line was tested by measuring live-cell protease activity using CellTiter-Fluor assay in the same wells.
Tox21 Assay Protocol Summary:
VM7Luc4E2 cells were cultured in phenol red free assay medium containing 10% charcoal stripped FBS for 5 days prior to the assay. The cells were dispensed at 4,000 cells/well in 4 uL of assay medium into white wall/solid-bottom 1536-well plates (Corning Life Sciences, Corning, NY) using a Multidrop Combi (ThermoFisher Scientific, Waltham, MA) dispenser. After the assay plates were incubated at 37C and 5% CO2 for 24 hr, 23 nL of compounds dissolved in DMSO, positive controls or DMSO only was transferred to the assay plates by a Pintool station (Kalypsys, San Diego, CA). The transfer of compounds was followed by the addition of 1 uL of 0.1 nM (final concentration) agonist (17beta-Estradiol)/assay medium using a Flying Reagent Dispenser (FRD, Aurora Discovery, San Diego, CA). The plates were incubated at 37C and 5% CO2 for 22 hr. For cytotoxicity assay, 1 uL of CellTiter-Fluor reagent (Promega Corporation, Madison, WI) was added to each well using the FRD and after 30 min incubation at 37C and 5% CO2, The fluorescence intensity was measured using ViewLux plate reader (PerkinElmer, Shelton, CT).
% is set by controls: 0 for no effect and ±100 for the full control effect.

SMILES | activity change, negative = cytotoxicity
CC(=O)c1ccc2ccc3ccccc3c2c1 | 0.218% (inactive)
CCOCCOCCOC(C)=O | 10.2% (inactive)
N#CC1(N)CCCCC1 | -0.326% (inactive)
COC(=O)c1cc(Cl)c(NC(C)=O)cc1OC | -2.01% [at 42.5 µM] (inactive)
COc1ccccc1N1CCN(CC(O)COc2cc(OC)c(OC)c(OC)c2)CC1 (stereo not given) | -9.53% [at 42.5 µM] (inactive)
COC(=O)C(c1ccccc1Cl)N1CCc2sccc2C1 (stereo not given) | -1.53% [at 42.5 µM] (inactive)
CCCC(=O)CC | 1.03% (inactive)
C=CCOC(=O)CCCCCCCC | 23.5% (inactive)
CN(C)c1cc(NC(=O)CNC(C)(C)C)c(O)c2c1C[C@H]1C[C@H]3[C@H](N(C)C)C(=O)C(C(N)=O)=C(O)[C@@]3(O)C(=O)C1=C2O | -7.05% [at 42.5 µM] (inactive)
Cc1cc(=O)oc2cc(O[C@@H]3SC[C@@H](O)[C@H](O)[C@H]3O)ccc12 | 4.04% [at 42.5 µM] (inactive)
CC(C)(C)C(=O)NCCCC(=O)O | 1.23% [at 42.5 µM] (inactive)
CC(=O)c1ccc(O)c(C(N)=O)c1 | 0.934% [at 42.5 µM] (inactive)
Cc1ccc(O)c([N+](=O)[O-])c1 | -3.56% (inactive)
CCO/C=C1\N=C(c2ccccc2)OC1=O | 0.0696% (inactive)
CC(C)(C)c1ccc(C(=O)CCCCl)cc1 | 3.13% [at 42.5 µM] (inactive)
CC1(C)S[C@@H]2[C@H](NC(=O)Cc3ccccc3)C(=O)N2[C@H]1C(=O)O (tested in a mixture with another compound) | 0.117% [at 42.5 µM] (inactive)
O=C(OOC(=O)c1ccccc1)c1ccccc1 | 8.64% [at 42.5 µM] (inactive)
C=CC(C)(CCC=C(C)C)OC(=O)C(C)C (stereo not given) | -15.2% (inactive)
Cc1ccccc1OCC(=O)O | 9.92% (inactive)
CN(C)CCCN(C)C | -1.36% [at 8.39 µM] (inactive)

SMILES | activity change, negative = cytotoxicity
C/C(Cl)=C/CCl | 0% (inactive)
CCCCCCCCCCCCCCCC/C=C/C1CC(=O)OC1=O (stereo not given) | 3.25% [at 42.5 µM] (inactive)
CC(C)(C)OC=O | 12.1% (inactive)
CC(C)(C)NCC(O)COc1cccc2c1CCC(=O)N2 (stereo not given) | 6.89% [at 42.5 µM] (inactive)
CCCCCCCCCCCCCCCCN(C)C | 8.65% [at 8.39 µM] (inactive)
Cc1ccccc1C#N | -9.75% (inactive)
Cc1ccc2ccccc2n1 | -1.85% (inactive)
C/C=C/C(=O)CCCC | 1.36% (inactive)
CCCCCCC(O)CO (stereo not given) | 1.93% (inactive)
CN(C)CCc1c[nH]c2ccc(C[C@H]3COC(=O)N3)cc12 | 0.91% [at 42.5 µM] (inactive)
C=CCn1cc[n+](C)c1 | 7.05% (inactive)
COCc1nnc(-c2ccc[n+]([O-])c2)n1-c1c(Cl)c(Cl)cc2[nH]c(=O)c(=O)[nH]c12 | -0.528% (inactive)
CN(C)c1ccncc1 | 3.82% (inactive)
COc1cc2nc(N3CCN(C(=O)C4CCCO4)CC3)nc(N)c2cc1OC (stereo not given) | 3.66% [at 42.5 µM] (inactive)
O=C(CCBr)N1CCN(C(=O)CCBr)CC1 | 1.39% [at 42.5 µM] (inactive)
Cc1nc2ccc(Cl)cc2[nH]1 | 8.93% (inactive)
COc1cnc(NS(=O)(=O)c2ccc(N)cc2)nc1 | 0.338% [at 42.5 µM] (inactive)
CCc1ccc(CC)cc1 | 5.48% (inactive)
COc1ccc(Cl)cc1C | 6.51% (inactive)
CC(O)CCCCn1c(=O)c2c(ncn2C)n(C)c1=O (stereo not given) | -0.2% [at 42.5 µM] (inactive)

Source: PubChem BioAssay (Tox21)
